# Experimental data published in the supplement of paper PMC8285479.
# Structures can show the parent of a compound that is named as a salt. ± gives the standard deviation of the averaged measurements. Whole data set: some 1,900 compounds, median “normalised cell viability (NPI; 0 = phenylarsine oxide control, 1 = DMSO control)” near 1, cut for the lowest 2% near 0.039. Shown is part of a subset that was picked to be rich in the lowest values.
# System: NCI-H1944
# Experiment: normalised cell viability (NPI; 0 = phenylarsine oxide control, 1 = DMSO control) (fraction of DMSO control); NCI-H1944 is a non-small cell lung cancer line; higher = more viable cells (less compound toxicity)
# Settings: 6 days
# [1] = glucocorticoid arm: hydrocortisone 2.75 uM co-treatment, compound 1 µM
# [2] = glucocorticoid arm: hydrocortisone 2.75 uM co-treatment, compound 5 µM
# [3] = glucocorticoid arm: hydrocortisone 2.75 uM pre-treated 2 days and continued, compound 1 µM
# [4] = glucocorticoid arm: hydrocortisone 2.75 uM pre-treated 2 days and continued, compound 5 µM
# [5] = glucocorticoid arm: vehicle, compound 1 µM
# [6] = glucocorticoid arm: vehicle, compound 5 µM
# 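Further: CTB read-out in 384-well plates, triplicate wells, NPI normalised per plate against 1 µM phenylarsine oxide (0) and 0.1% DMSO (1) controls.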
Compound,normalised cell viability [1],normalised cell viability [2],normalised cell viability [3],normalised cell viability [4],normalised cell viability [5],normalised cell viability [6]
CC1c2cccc(O)c2C(O)=C2C(=O)C3(O)C(O)=C(C(N)=O)C(=O)C(N(C)C)C3C(O)C21 (centres undefined) [Doxycycline hydrochloride],1,0.9303 ± 0.0093,0.99 ± 0.014,0.945 ± 0.018,0.9897 ± 0.0067,0.9743 ± 0.006
COC(=O)C(C)(N)Cc1ccc(O)cc1 (racemic) [alpha-Methyl-DL-tyrosine methyl ester hydrochloride],1.004 ± 0.01,1.01 ± 0.034,1.01 ± 0.023,0.999 ± 0.011,0.9943 ± 0.0057,1.004 ± 0.0098
Cc1cc(C(=O)NOCCO)c(Nc2ccc(I)cc2F)n(C)c1=O,0.614 ± 0.018,0.565 ± 0.035,0.66 ± 0.011,0.672 ± 0.037,0.286 ± 0.014,0.279 ± 0.013
Cn1c(=O)c(F)c(Nc2ccc(I)cc2F)c2c(=O)n(C[C@@H](O)CO)cnc21,0.641 ± 0.035,0.629 ± 0.043,0.772 ± 0.028,0.757 ± 0.042,0.329 ± 0.013,0.226 ± 0.025
CCCNC[C@H](O)COc1ccccc1C(=O)CCc1ccccc1 [(S)-(-)-propafenone hydrochloride],0.99967 ± 0.00058,0.9747 ± 0.0047,1.02 ± 0.026,1.02 ± 0.015,0.9967 ± 0.0058,0.995 ± 0.005
Cc1nc(C#Cc2ccnc(Cl)c2)c(C)n1-c1ccc(OC(F)(F)F)cc1,0.993 ± 0.021,0.992 ± 0.01,0.983 ± 0.015,0.9747 ± 0.004,1 ± 0.017,1 ± 0.014
O=S(=O)(NCCNCC=Cc1ccc(Br)cc1)c1cccc2cnccc12,0.985 ± 0.012,0.985 ± 0.025,1.03 ± 0.01,1.007 ± 0.0058,1.002 ± 0.0072,0.968 ± 0.016
"Cc1ccccc1N1CCN(S(=O)(=O)C[C@]23CC[C@H](C[C@@H]2NC(=O)[C@@H](N)CCS(C)(=O)=O)C3(C)C)CC1 [L-368,899 hydrochloride]",0.99 ± 0.017,0.986 ± 0.024,0.998 ± 0.013,1.01 ± 0.023,0.9847 ± 0.0035,0.9993 ± 0.0095
COC[C@H](NC(=O)c1cnc(C)s1)C(=O)N[C@@H](COC)C(=O)N[C@@H](Cc1ccccc1)C(=O)[C@@]1(C)CO1 [Oprozomib (ONX 0912)],0.208 ± 0.051,0.0253 ± 0.0081,0.7 ± 0.017,0.301 ± 0.021,0.0106 ± 0.0015,0.00109 ± 0.00065
Nc1ccc(-c2ccc3ncc4ccc(=O)n(-c5cccc(C(F)(F)F)c5)c4c3c2)cn1 [Torin 2],0.175 ± 0.0021,0.171 ± 0.0032,0.267 ± 0.012,0.299 ± 0.0097,0.0254 ± 0.002,0.0207 ± 0.0023
CCC(=O)N1CCN(c2ccc(-n3c(=O)ccc4cnc5ccc(-c6cnc7ccccc7c6)cc5c43)cc2C(F)(F)F)CC1 [Torin 1],0.4 ± 0.0087,0.383 ± 0.013,0.532 ± 0.018,0.518 ± 0.022,0.223 ± 0.023,0.286 ± 0.01
"O=C(O)[C@H]1C[C@H](C(=O)O)N1 (relative stereo) [trans-Azetidine-2,4-dicarboxylic acid]",1.007 ± 0.0058,1.007 ± 0.0058,1.005 ± 0.0087,1.01,0.9843 ± 0.0025,0.9883 ± 0.0091
CC(C)(C)c1cnc(CSc2cnc(NC(=O)C3CCNCC3)s2)o1,0.0382 ± 0.0034,0.036 ± 0.0061,0.148 ± 0.013,0.133 ± 0.018,0.00695 ± 0.0037,0.00933 ± 0.00035
C=C(C)C(CC=C(C)C)CC12CC(CC=C(C)C)C(C)(C)C(CC=C(C)C)(C(=O)C(=C(O)c3ccc(O)c(O)c3)C1=O)C2=O (centres undefined) [Garcinol],1 ± 0.012,1.01 ± 0.013,0.992 ± 0.014,0.997 ± 0.027,1.007 ± 0.0052,1.001 ± 0.01
O=[N+]([O-])c1ccc(-c2nc(-c3ccc(F)cc3)c(-c3ccncc3)[nH]2)cc1,0.976 ± 0.019,0.903 ± 0.014,0.9707 ± 0.008,0.865 ± 0.019,0.996 ± 0.004,0.962 ± 0.051
N#C/C(=C/c1ccc(O)c(O)c1)C(=O)NCc1ccccc1 [Tyrphostin AG 490],1.01 ± 0.016,1.03 ± 0.015,0.999 ± 0.028,1 ± 0.014,1.02 ± 0.01,1.02 ± 0.01
C[C@H](Cc1ccc(O)c(O)c1)[C@@H](C)Cc1ccc(O)c(O)c1,0.996 ± 0.013,1.02 ± 0.02,0.998 ± 0.013,1.04 ± 0.058,1.013 ± 0.0058,1.02 ± 0.011
CO/N=C(\C(=O)N[C@@H]1C(=O)N2C(C(=O)O)=C(CSc3nc(=O)c(O)nn3C)CS[C@H]12)c1csc(N)n1 [Ceftriaxone sodium salt],0.985 ± 0.0052,0.995 ± 0.025,0.849 ± 0.22,0.992 ± 0.0057,0.964 ± 0.0069,0.9743 ± 0.006
Oc1ccc2ccccc2c1SSc1c(O)ccc2ccccc12,1.03 ± 0.01,1.08 ± 0.021,1.017 ± 0.0058,1.01 ± 0.028,1.013 ± 0.0058,1.04 ± 0.01
CNc1nc(Nc2cnn(C3CCN(C4COC4)CC3F)c2Cl)ncc1C(F)(F)F (centres undefined),1.02 ± 0.01,1.05 ± 0.023,1.04 ± 0.01,1.05 ± 0.01,1.007 ± 0.0058,1.007 ± 0.0058
Cc1[nH]nc2ccc(-c3cncc(OC[C@@H](N)Cc4ccccc4)c3)cc12,0.452 ± 0.007,0.0555 ± 0.0049,0.792 ± 0.022,0.129 ± 0.0089,0.1 ± 0.012,0.0136 ± 0.0021
C#Cc1ccc2c(c1)C(=O)N(C)Cc1c(C(=O)OCCCOC(=O)c3ncn4c3CN(C)C(=O)c3cc(C#C)ccc3-4)ncn1-2 [Xli 093 hydrate],0.999 ± 0.011,1.01 ± 0.015,1 ± 0.013,1.01,0.99 ± 0.01,0.9967 ± 0.0015
CCN1CCN(Cc2ccc(-c3cc4c(N[C@H](C)c5ccccc5)ncnc4[nH]3)cc2)CC1,0.812 ± 0.041,0.693 ± 0.043,0.885 ± 0.014,0.752 ± 0.047,0.8103 ± 0.0047,0.6 ± 0.016
COc1cc(CC(=O)O)ccc1O [4-Hydroxy-3-methoxyphenylacetic acid],1.007 ± 0.0058,1.01 ± 0.014,1.01 ± 0.01,1.02,1.01 ± 0.01,1.01
